Measured values taken from PMC9911399, “Two distinct binding modes provide the RNA-binding protein RbFox with extraordinary sequence specificity”.
Where a chain is given by its changes, count along the chain named. In all, about 16,000 sequences were measured (“ka relative to ugcaugu”: median about 0.0091, highest 2% from about 0.032 on). Only a selection was taken, and the highest values are over-represented in it overall.

T1: RBFOX1 RRM (Homo sapiens, UniProt Q9NWB1 109-208)
T1 sequence: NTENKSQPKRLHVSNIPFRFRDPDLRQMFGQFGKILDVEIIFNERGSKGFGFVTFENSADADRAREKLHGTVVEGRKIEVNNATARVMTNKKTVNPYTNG

B1: GACUGGA (DNA:RNA)
RNA: GGGAGACCGGAAUUCAGAUUGUCCGACUGGAUUAAAUCCCGUCGUAGCCACCA
DNA 1: CAATCTGAATTCCGGTCTCCC
DNA 2: TGGTGGCTACGACGGGATT
B2: AUGUUUG (DNA:RNA)
RNA: B1 RNA with G25A, A26U, C27G, G29U, G30U, A31G
DNA 1: CAATCTGAATTCCGGTCTCCC
DNA 2: TGGTGGCTACGACGGGATT
B3: AUCAGUG (DNA:RNA)
RNA: B1 RNA with G25A, A26U, U28A, G30U, A31G
DNA 1: CAATCTGAATTCCGGTCTCCC
DNA 2: TGGTGGCTACGACGGGATT
B4: AGUUGGA (DNA:RNA)
RNA: B1 RNA with G25A, A26G, C27U
DNA 1: CAATCTGAATTCCGGTCTCCC
DNA 2: TGGTGGCTACGACGGGATT
B5: ACGCCGG (DNA:RNA)
RNA: B1 RNA with G25A, A26C, C27G, U28C, G29C, A31G
DNA 1: CAATCTGAATTCCGGTCTCCC
DNA 2: TGGTGGCTACGACGGGATT
B6: GAGGGUG (DNA:RNA)
RNA: B1 RNA with C27G, U28G, G30U, A31G
DNA 1: CAATCTGAATTCCGGTCTCCC
DNA 2: TGGTGGCTACGACGGGATT
B7: UGUUCUC (DNA:RNA)
RNA: B1 RNA with G25U, A26G, C27U, G29C, G30U, A31C
DNA 1: CAATCTGAATTCCGGTCTCCC
DNA 2: TGGTGGCTACGACGGGATT
B8: AGAUUUA (DNA:RNA)
RNA: B1 RNA with G25A, A26G, C27A, G29U, G30U
DNA 1: CAATCTGAATTCCGGTCTCCC
DNA 2: TGGTGGCTACGACGGGATT
B9: GCGCCAC (DNA:RNA)
RNA: B1 RNA with A26C, C27G, U28C, G29C, G30A, A31C
DNA 1: CAATCTGAATTCCGGTCTCCC
DNA 2: TGGTGGCTACGACGGGATT

The binders below were run against T1, RBFOX1 RRM (assay: EMSA; HiTS-Eq, 1 nM pool, 10 min; buffer printed only for the single-RNA assays: 10 mM Tris pH 7.5, 150 mM NaCl, 3.4 mM EDTA, 0.001% NP-40, 30 C). Settings: tags: His6 N-terminal (pET28a); label: 5' 32P.
Method in brief: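 A pool of RNA with 7 randomized nucleotides, 5′-radiolabelled and with DNA-annealed flanks, was equilibrated at 1 nM for 10 min in 50 µL with purified RbFox RRM, wild type or mutant, across increasing protein concentrations. Free RNA was separated by 8% native PAGE, excised, reverse-transcribed, barcoded by PCR and sequenced. Relative association constants were obtained from read-count changes of each RNA species versus the control reaction and normalised to the cognate motif.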

Binder	binding signal
B1	0.0138 KA relative to UGCAUGU
B2	0.0211 KA relative to UGCAUGU
B3	0.00865 KA relative to UGCAUGU
B4	0.00398 KA relative to UGCAUGU
B5	0.00777 KA relative to UGCAUGU
B6	0.0242 KA relative to UGCAUGU
B7	0.0181 KA relative to UGCAUGU
B8	0.00707 KA relative to UGCAUGU
B9	0.00734 KA relative to UGCAUGU
